For 92 molecules, fluorescence intensity results are on record in PubChem BioAssay AID624483 (NMMLSC, 2012).

Screen size: about 360,000 compounds; about 11,000 (3.1%) were called active. Another 2% or so got no clear call; they are omitted. Rule as the data show it: active = fluorescence intensity above about 16000; inconclusive = no clear call, values can overlap the other calls; inactive = below that. The list comes from a sample in which actives are over-represented; it also holds similar structures and randomly drawn compounds.

A short description of the experiment: compound fluorescence in toxin protease inhibitor counterscreen, primary screen, artefact control for toxin protease inhibitor project, biochemical, multiplex microsphere, HTS (AID 624483). Particulars: compound autofluorescence counterscreen, microsphere flow cytometry; hits give high values.
Consider `Cc1c(C(=O)NNC(=O)c2ccncc2)oc2ccccc12`, for which the fluorescence intensity was 6810 (inactive).

For `CC(=O)c1ccc(Nc2nc(C(N)c3ccccc3)cs2)cc1` (configuration not stated), the fluorescence intensity was 3990 (inactive).

As for `Cc1ccc(NC(=O)C(C)Sc2nnc(C3CC3)n2C2CC2)cc1S(=O)(=O)N1CCOCC1` (configuration not stated), the fluorescence intensity was 3820 (inactive).

As to `CCNC(=S)Nc1ccc2c(c1)c(=O)n(C)n2Cc1ccc(Cl)cc1`, the fluorescence intensity is 3690 (inactive).

As for `CCOC(=O)C1Nc2ccc(C(F)(F)F)cc2C2C=CCC12` (configuration not stated), the fluorescence intensity was 2760 (inactive).

For `CCCCc1c(O)nc2n(c1=O)CCS2`, the fluorescence intensity is 22100 (active).

Regarding `COc1ccc(C(=O)CC2C(=O)N(C)C(=O)N(C)C2=O)cc1`, the fluorescence intensity was 3490 (inactive).

Turning to `COCCn1c(SCC(=O)c2[nH]c(C)c(C(C)=O)c2C)nc2ccccc2c1=O`, the fluorescence intensity was 3120 (inactive).

`O=C(NC1CCCCC1)C1CC(=O)N(CCc2ccccc2)C1` (configuration not stated): the fluorescence intensity was 21500 (active).

Consider `CCOC(=O)c1cc(NC(=O)c2ccc(Cl)cc2)c(=O)oc1-c1ccccc1`, for which the fluorescence intensity was 5720 (inactive).

Turning to `CCCCOc1ccc(C(=O)NCc2ccncc2)cc1`, the fluorescence intensity was 20300 (active).

In the case of `COc1cccc2cc(C(=O)NCc3ccc(C)cc3)c(=N)oc12`, the fluorescence intensity was 4920 (inactive).

Regarding `COc1ccc(C(C)(O)c2nc(-c3ccc(C)c(C)c3)cs2)cc1` (configuration not stated), the fluorescence intensity is 3400 (inactive).

Take `COc1ccccc1NC(=O)CC(NCCN(C)C)C(=O)O` (configuration not stated): the fluorescence intensity was 15400 (inactive).

For the molecule `COC(=O)C1=CN(C)C=C(C(=O)OC)C1c1ccc(Cl)cc1Cl`, the fluorescence intensity is 3960 (inactive).

With `CCOc1cc(-c2nc3cc(C)ccn3c2NCC2CCCO2)ccc1O` (configuration not stated), the fluorescence intensity was 4290 (inactive).

Take `CCC(=O)Nc1nnc(S(=O)(=O)N(CC(C)C)c2ccccc2)s1`: the fluorescence intensity is 3230 (inactive).

As for `Cc1cc2ccccn2c1C(=O)c1cccc(S(=O)(=O)N2CCOCC2)c1`, the fluorescence intensity was 4300 (inactive).

In the case of `CCN(CC)S(=O)(=O)c1cc(C(=O)Nc2ccccn2)ccc1C`, the fluorescence intensity is 24700 (active).

`COc1cc(C(O)c2nc(-c3cnn(C)c3)cs2)ccc1F` (configuration not stated): the fluorescence intensity is 3800 (inactive).

Take `CN(CCO)C(=O)c1nc[nH]c1C(=O)N(C)Cc1ccccc1`: the fluorescence intensity was 6070 (inactive).

As for `COc1ccc(N(CCC#N)S(=O)(=O)c2ccc(Cl)cc2)cc1`, the fluorescence intensity is 19700 (active).

Regarding `Cc1cc(N=CC2=C(O)CCCC2=O)no1`, the fluorescence intensity is 3160 (inactive).

In the case of `CCn1c(CSc2nc(C)cc(C)n2)nnc1SCC(N)=O`, the fluorescence intensity was 4570 (inactive).

Turning to `Cc1nc2c(OCc3ccc(Cl)cc3)cccn2c1N(C)Cc1cccs1`, the fluorescence intensity was 3830 (inactive).

On to `C[C@H]1Cn2cnc(C(=O)N[C@@H](Cc3c[nH]c4ccccc34)C(=O)OC(C)(C)C)c2C(=O)N1`, for which the fluorescence intensity is 3860 (inactive).

`Cc1nc([N+](=O)[O-])cn1CC(=O)Nc1ccc(Cl)cc1`: the fluorescence intensity was 3080 (inactive).

Turning to `COCCNC(=O)CSc1nc2c(n1-c1ccccc1)CCCC2`, the fluorescence intensity is 3860 (inactive).

Consider `OCCC#Cc1ccc(N2C(c3ccsc3)=Cc3ccc(F)cc3C2c2c[nH]c3ccccc23)cc1` (configuration not stated), for which the fluorescence intensity is 4910 (inactive).

In the case of `COc1ccc(/C=C/C(=O)c2c(O)cc(OC)cc2OC)cc1`, the fluorescence intensity is 5700 (inactive).

On to `Cc1ccc(-c2csc(N(Cc3ccco3)C(=O)c3cccs3)n2)cc1`, for which the fluorescence intensity is 2850 (inactive).

Take `CCc1nc2ccc(C(=O)NCCNC(C)=O)cn2c1N(CC)Cc1cccc(Br)c1`: the fluorescence intensity was 3860 (inactive).

`Cc1onc(-c2c(Cl)cccc2Cl)c1C(=O)c1c[nH]c(C(=O)NC2CC2)c1`: the fluorescence intensity is 23200 (active).

As for `Cc1cccc(C)c1-n1nnnc1C(CCc1ccccc1)N1CCN(C/C=C/c2ccccc2)CC1` (configuration not stated), the fluorescence intensity was 5940 (inactive).

For `CN(Cc1ccc2nsnc2c1)Cc1nc(Cc2cccc(F)c2)no1`, the fluorescence intensity was 4550 (inactive).

Turning to `CCOc1ccc(NC(=O)N(CC(C)C)CC(C)C)cc1`, the fluorescence intensity is 20300 (active).

Take `O=C(N1CCCC1)C12CC3CC(C1)CC(C(=O)N1CCCC1)(C3)C2`: the fluorescence intensity is 2410 (inactive).

Consider `Cc1ccc(C(=O)Nc2sc(Cc3ccc4c(c3)OCO4)c(C)c2C(N)=O)cc1`, for which the fluorescence intensity is 5510 (inactive).

As to `S=C(NCCCc1cnc[nH]1)NCCCN(Cc1ccc(Cl)c(Cl)c1)c1ccc(Br)cn1`, the fluorescence intensity was 3910 (inactive).

For the molecule `O=C(CSc1nnc(-c2ccccn2)n1-c1ccccc1)Nc1ccc2c(c1)OCO2`, the fluorescence intensity is 2680 (inactive).

For `COc1ccc(CNC2CCCCC2)cc1`, the fluorescence intensity is 22800 (active).

As to `CCCc1cc(=O)[nH]c(SCC(=O)Nc2ccc(C(=O)Nc3ccccc3OC)cc2)n1`, the fluorescence intensity was 3560 (inactive).

In the case of `CCCC(=O)N1CCC1(C)C(=O)NS(=O)(=O)c1ccc(Cl)cc1` (configuration not stated), the fluorescence intensity is 2920 (inactive).

As for `C[C@@H]1CN([C@@H](C)CO)C(=O)c2cc(Br)cnc2O[C@H]1CN(C)Cc1ccc(-c2ccccc2)cc1`, the fluorescence intensity is 2930 (inactive).

In the case of `Cn1nc(C(F)(F)F)c(C(=O)Nc2cccc(C(F)(F)F)c2)c1SCc1ccc(Cl)cc1`, the fluorescence intensity was 18600 (active).

With `Cc1ccc(NC(=O)[C@H](Cc2ccccc2)NC(=O)CC[C@H]2O[C@@H](n3ccc(=O)[nH]c3=O)[C@H](O)[C@@H]2O)cc1C`, the fluorescence intensity is 5530 (inactive).

`CCCCn1nc(C(=O)Nc2cccc(C(=O)NC3CC3)c2)c2ccccc2c1=O`: the fluorescence intensity was 3390 (inactive).

`COc1cccc(CN(C)C(=O)CC[C@H]2O[C@@H](n3cnc4c(NC(=O)c5ccccc5)ncnc43)[C@H](O)[C@@H]2O)c1`: the fluorescence intensity was 5840 (inactive).

As to `CCCN1Cc2cccc(C(=O)NCc3ccccc3)c2C1=O`, the fluorescence intensity is 16800 (active).

As for `CCOC(=O)Cn1c(SC)nc2sc3c(c2c1=O)CC(C)(C)OC3`, the fluorescence intensity was 6860 (inactive).

In the case of `CCOC(=O)c1cc(NC(=O)c2cccnc2)cc(C(=O)OCC)c1`, the fluorescence intensity was 24800 (active).

Consider `Cc1ccc(NC(=O)Nc2ccc3oc(C)nc3c2)cc1`, for which the fluorescence intensity was 4170 (inactive).

`CC(C)Oc1ccc(CN2CCC2(C)C(=O)NCc2ccc(C(F)(F)F)cc2)cc1` (configuration not stated): the fluorescence intensity is 4110 (inactive).

Turning to `COc1ccc(OC)c(CN2C(=O)CCC2(C)c2nnnn2Cc2ccccc2)c1` (configuration not stated), the fluorescence intensity was 5850 (inactive).

`COC(=O)c1ccc2nc(-c3cccc(Br)c3)c(Cc3ccccc3C(F)(F)F)n2c1`: the fluorescence intensity was 5960 (inactive).

For `COC(=O)c1ccc(CN2CCC(CO)(Cc3ccc(OC)cc3)CC2)cc1`, the fluorescence intensity was 3600 (inactive).

As for `COc1ccc(CNC(=O)CN2C(=O)NC3(CCCc4sccc43)C2=O)cc1` (configuration not stated), the fluorescence intensity was 5880 (inactive).

Turning to `O=S(=O)(NCc1cccnc1)c1ccc(Br)s1`, the fluorescence intensity is 23300 (active).

As to `Cc1cc(C)c(S(=O)(=O)NN=C2c3ccccc3[C@H]3Cc4csc[n+]4[C@@H]23)c(C)c1`, the fluorescence intensity is 5040 (inactive).

Regarding `C[C@H]1COc2cc(N3CCSCC3)ccc2S(=O)(=O)N1`, the fluorescence intensity was 5560 (inactive).

In the case of `CCOC(=O)C1=C(CN2CCCCCC2)NC(=O)NC1c1cccc([N+](=O)[O-])c1` (configuration not stated), the fluorescence intensity is 4620 (inactive).

For the molecule `O=C(CNS(=O)(=O)c1ccc(Br)s1)NCc1ccc2c(c1)OCO2`, the fluorescence intensity is 24800 (active).

As to `Cc1cc(Cl)ccc1-c1nc(NCCN(C)C)nc2ccsc12`, the fluorescence intensity is 2870 (inactive).

Consider `Cc1ccc(S(=O)(=O)N2CCN(C(=O)CCC(=O)NC3CCCc4ccccc43)CC2)cc1` (configuration not stated), for which the fluorescence intensity is 7770 (inactive).

On to `Fc1ccc(/C=N/n2c(COc3ccccc3)n[nH]c2=S)cc1`, for which the fluorescence intensity is 3650 (inactive).

As for `CCCCc1ccc(S(=O)(=O)NC(=O)C2(C)CCN2C(=O)c2ccccc2)cc1` (configuration not stated), the fluorescence intensity was 3420 (inactive).

For the molecule `Cc1ccc(-n2nc(N)c3c(=O)oc(N(C)C)nc32)cc1`, the fluorescence intensity was 23400 (active).

Take `CC1=C(C(=O)N2CCOCC2)CC(CC(=O)NCC2CCCCC2)C(=O)N1Cc1ccc(F)cc1` (configuration not stated): the fluorescence intensity is 3780 (inactive).

With `CCOc1nnc(C)c2c(C)n(-c3cccc(Cl)c3)nc12`, the fluorescence intensity is 23500 (active).

As to `O=C(NC1CCCCCCC1)c1cccs1`, the fluorescence intensity is 3700 (inactive).

As for `O=C(COC(=O)CCc1ccc(S(=O)(=O)N2CCOCC2)cc1)Nc1cccc(Cl)c1`, the fluorescence intensity was 4250 (inactive).

Consider `CCCS(=O)(=O)NC(=O)C1(C)CCCN(C(=O)c2ccnc(Cl)c2)C1` (configuration not stated), for which the fluorescence intensity is 3780 (inactive).

Turning to `Cc1cccc(Nc2ccccc2C(=O)NCc2ccco2)c1C`, the fluorescence intensity was 3190 (inactive).

For `N#Cc1ccccc1S(=O)(=O)N1CCN(Cc2c(O)ccc3ccccc23)CC1`, the fluorescence intensity was 2850 (inactive).

On to `COc1ccc(C(O)c2nc(-c3ccc(OC)nc3)cs2)cc1` (configuration not stated), for which the fluorescence intensity is 3040 (inactive).

For `COc1ccc(C(=O)N2CCCCC2c2cc(C(=O)Nc3ccc(F)c(Cl)c3)no2)cc1` (configuration not stated), the fluorescence intensity was 3750 (inactive).

On to `COC(=O)c1cccc(NC(=O)CSc2nc(C)cc(=O)[nH]2)c1`, for which the fluorescence intensity is 19300 (active).

Take `CC(C)(O)C#Cc1ccc(CNC[C@H]2O[C@@H](n3cnc4c(=O)[nH]c(N)nc43)[C@H](O)[C@@H]2O)s1`: the fluorescence intensity was 6310 (inactive).

On to `COc1ccc2c(c1)CCc1c(C(=O)N3CCCC3)noc1-2`, for which the fluorescence intensity was 21100 (active).

As for `O=C(c1cccc(Br)c1)N1CCN(C2=NS(=O)(=O)c3ccccc32)CC1`, the fluorescence intensity is 5480 (inactive).

Regarding `O=S(=O)(NC1CC1)c1ccc(F)c(F)c1`, the fluorescence intensity is 5500 (inactive).

For the molecule `c1ccc(Cc2c(-c3ccco3)nc3c4ccccc4ccn23)cc1`, the fluorescence intensity was 4810 (inactive).

For `Cc1ccc(-c2cnc(C(O)c3cccc(C)c3C)[nH]2)cc1` (configuration not stated), the fluorescence intensity was 3860 (inactive).

Consider `COc1ccc(OC)c(Cc2nnc(CCC(=O)NC3CCCC3)o2)c1`, for which the fluorescence intensity is 2020 (inactive).

`COc1ccc(CCN(C(=O)COc2ccccc2)c2nc(-c3ccccc3)cs2)cc1OC`: the fluorescence intensity was 21300 (active).

In the case of `Cc1ccccc1N1CCN(CC(=O)NCc2ccc(Cl)cc2)CC1`, the fluorescence intensity is 4200 (inactive).

With `Cc1ccc(N=Cc2c(O)n(-c3nccs3)c(=O)c3ccccc23)c(C)c1`, the fluorescence intensity was 2410 (inactive).

For `COc1ccc2c(c1)C(C)=CC(C)(C)N2C(=O)CNCc1ccc2c(c1)OCO2`, the fluorescence intensity is 21400 (active).

Regarding `CN(C)/C=C(\C#N)C(=O)c1cccnc1Oc1cccc(F)c1`, the fluorescence intensity was 15200 (inactive).

With `CCN(Cc1nc2ccccc2c(=O)[nH]1)Cc1cc(=O)oc2cc(C)c(C)cc12`, the fluorescence intensity is 22700 (active).

On to `COc1ccc(NC(=O)C2Cc3c(-c4ccc5c(c4)OCO5)ccnc3O2)cn1` (configuration not stated), for which the fluorescence intensity is 2850 (inactive).

For the molecule `COc1cc(C2C(C(=O)Nc3ccccc3OC)=C(C)Nc3ncnn32)ccc1O` (configuration not stated), the fluorescence intensity is 6420 (inactive).
